# Source: PubChem BioAssay AID777 (Sanford-Burnham Center for Chemical Genomics, 2007)
# About 19,000 (20%) of roughly 96,000 compounds were called active. Only a sample is shown. Values without a mark were called inactive.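 Rule for the calls: active = blocking of liver enzyme CYP2C9 beyond about 50% at 5 µM (limit read from the data); inactive = the rest.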
# Molecular target: Cytochrome P450 2C9 (Homo sapiens) (UniProt P11712)
# Assay: blockers of cytochrome P450 2C9 activity – biochemical, luminescence, ADME assay, primary screen (AID 777)
# Details: CYP2C9 Supersomes, luciferin-H conversion, at 5 µM, stronger effect = higher value
# Chain of Cytochrome P450 2C9 (Homo sapiens) (P11712 whole entry, looked up): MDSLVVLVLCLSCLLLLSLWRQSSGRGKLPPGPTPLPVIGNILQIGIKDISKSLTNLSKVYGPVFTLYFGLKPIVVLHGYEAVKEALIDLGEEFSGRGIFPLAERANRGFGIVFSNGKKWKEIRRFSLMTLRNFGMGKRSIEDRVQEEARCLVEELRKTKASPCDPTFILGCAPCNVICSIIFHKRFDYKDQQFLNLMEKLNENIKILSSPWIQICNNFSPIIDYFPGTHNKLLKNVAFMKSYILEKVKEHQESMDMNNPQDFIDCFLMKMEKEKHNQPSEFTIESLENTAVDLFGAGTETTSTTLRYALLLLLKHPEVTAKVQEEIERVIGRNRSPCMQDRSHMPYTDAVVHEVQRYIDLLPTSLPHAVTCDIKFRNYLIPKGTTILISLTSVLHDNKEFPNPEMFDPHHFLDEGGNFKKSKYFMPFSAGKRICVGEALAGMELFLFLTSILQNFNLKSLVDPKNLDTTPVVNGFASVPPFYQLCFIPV
row,Compound,inhibition
1,O=C1CSC2=NCN(c3ccccc3)CN12,26.1%
2,O=C(COc1ncnc2c(Cl)cc(Cl)cc12)N1CCN(S(=O)(=O)c2ccccc2)CC1,-7.6%
3,CC(=O)N1CCN(C(=O)Nc2cccc(C(F)(F)F)c2)CC1,4.5%
4,O=C(O)CSCc1ccc(C(=O)O)o1,13.1%
5,O=C1N=C2SCCN2/C1=C\c1c(Cl)cccc1Cl,8.7%
6,O=C(Cn1nnc(-c2ccccc2)n1)NCc1ccc2c(c1)OCO2,50.4% (active)
7,Cc1cc(C(=O)NCCCc2ccccc2)no1,2.4%
8,CN1CCN(c2ccc(NC(=O)COc3ccc(Cl)cc3Cl)cc2)CC1,-16.8%
9,CCOC(=O)CSc1nc2c(c(=O)n(C)c(=O)n2C)n1Cc1ccccc1F,60.5% (active)
10,O=C(c1ccc(O)cc1)c1ccc(C(=O)O)c(C(=O)O)c1,-15.8%
11,Cc1noc(C)c1S(=O)(=O)NCCc1ccc(S(N)(=O)=O)cc1,-3.8%
12,COc1cc(OC)nc(NC(=O)CCl)n1,-14.2%
13,CC12CN(Cc3ccccc3)CC(C)(CN(Cc3ccccc3)C1)C2=NO,-1.5%
14,Cc1ccc(S(=O)(=O)n2cnc3ccccc32)c(C)c1,-7.6%
15,CC(=O)c1cccc(S(=O)(=O)N2CCC(n3nnc4cc(F)ccc43)CC2)c1,-31%
16,COc1cc(-c2nc(-c3ccncc3)no2)cc(OC)c1OC,76.6% (active)
17,Cc1nn(-c2ccccc2)c(Cl)c1C(=O)Nc1ccccc1,-47%
18,Cc1ccc(C(=O)N/N=C/c2sc(=O)n(Cc3cccc(C(=O)O)c3)c2Cl)cc1,12.3%
19,CCOCCCNC(=O)c1c[nH]c2cc(C)ccc2c1=O,-8.1%
20,CCOC(=O)CSc1nnc(CNC(=O)c2ccco2)n1-c1ccc(F)cc1,-0.1%
21,Cc1no[n+]([O-])c1COc1ccccc1/C=C1\NC(=S)NC1=O,30.2%
22,COc1ccccc1N(C(=O)Cn1nnc2ccccc21)C(C(=O)NCc1ccco1)c1ccc(C)o1 (centres undefined),70.3% (active)
23,C/C(=C\c1ccco1)C1Nc2cccc3cccc(c23)N1,55.5% (active)
24,O=C(CN1CCN(c2ccccn2)CC1)NC1CCCCC1,23.5%
25,O=C1CCC(C(=O)Nc2ccc(OC(F)F)cc2)N1 (centres undefined),1.2%

row,Compound,inhibition
1,CCOC(=O)N1CCC(N(CCOC)C(=O)Nc2ccc(C)c(C)c2)CC1,-10.6%
2,O=C1c2cccnc2C(=O)N1Cc1cccs1,11.6%
3,CCOc1ccc(OCC)c(NC(=O)C2CCN(S(=O)(=O)c3c(C)noc3C)CC2)c1,48.4%
4,CC(=O)NC(Cc1ccc(F)cc1)C(=O)O (centres undefined),6.7%
5,O=C(NCc1ccccn1)c1cc(-c2ccccc2Cl)on1,-163%
6,OCCNc1nc2ccccc2[nH]1,2.6%
7,Cc1cc(C(F)(F)F)nn1-c1nc(-c2ccco2)cc(C(F)(F)F)n1,3.1%
8,CCOc1cc(-c2cc(-c3ccc(OC)cc3)nc(N)c2C#N)ccc1O,47.2%
9,c1ccc(Nc2nc(-c3ccncc3)cs2)nc1,92.9% (active)
10,CCCc1cc(=O)[nH]c(SCc2ccc(C#N)cc2)n1,60.3% (active)
11,CC1(C)CC(=O)C=C(NCCN2CCNCC2)C1,-8.1%
12,CCC(CC)C(=O)Nc1cc(C(=O)OC)cc(C(=O)OC)c1,9%
13,O=C(/C=C/c1cc2c(cc1Br)OCO2)NCc1ccc(Cl)cc1,-6.4%
14,Cc1cccc(N(CC(=O)N2CCOCC2)S(C)(=O)=O)c1,3.8%
15,CCc1ccc(NC(=O)CSc2nc3ccccc3c(=O)n2CCN2CCOCC2)cc1,47.5%
16,O=C(COc1ccccc1)NCc1ccc2c(c1)OCO2,32.4%
17,COc1cccc(N2C(=O)CC(N3CCN(S(=O)(=O)c4ccccc4)CC3)C2=O)c1 (centres undefined),6.5%
18,O=C1Nc2ccc(Br)cc2/C1=N/N=C/C1=C(N2CCOCC2)C(=C\c2ccccc2)/CC1,84.9% (active)
19,COC(=O)CCSc1cc([N+](=O)[O-])cc2c1c(C1OCCS1)nn2-c1ccccc1 (centres undefined),34.3%
20,COc1cc2[nH]c(=O)n(CCC(=O)NC3CCN(Cc4ccccc4)CC3)c(=O)c2cc1OC,-15.4%
21,COc1ccc(S(=O)(=O)N2CCCC(C(=O)N3CCN(C)CC3)C2)cc1C (centres undefined),-24%
22,O=C(c1ccc2c(c1)OCO2)N1CCN(C(=O)c2ccco2)CC1,15.8%
23,CCOC(=O)c1ccc(N2C(=O)CC(N(C)Cc3ccccc3)C2=O)cc1 (centres undefined),-9.5%
24,Cc1cc2[nH]ncc2cc1NC(=S)NC(=O)c1ccccc1,97.8% (active)
25,CCNc1nc(N)nc(Oc2ccc(OCC)nn2)n1,-26.3%

row,Compound,inhibition
1,COC(CCN(C)C)(c1ccccc1)c1ccccc1,-2.1%
2,Cc1nc2ccccc2c(-c2ccccc2)c1C(=O)c1ccccc1,19.7%
3,Cc1nn(-c2ccccn2)c2c1C(c1ccncc1)C1=C(CC(C)(C)CC1=O)N2 (centres undefined),79.7% (active)
4,Cc1cccc(CCNS(=O)(=O)c2ccc(S(=O)(=O)NC3CCCC3)cc2)c1,65.4% (active)
5,COc1ccc(-c2noc(COc3ccc(Cl)c(C)c3)n2)cc1,11.2%
6,Cc1cc(C)c2c(n1)nn1c(-n3ccnc3)cc(C)nc21,-4.3%
7,CSCCC(Nc1nc2ccccc2s1)C(=O)O (centres undefined),25.8%
8,COc1ccc2c(c1)CCc1c(C(=O)Nc3c(C)n(C)n(-c4ccccc4)c3=O)noc1-2,14%
9,CC(C)(CNCC(O)c1ccccc1)N1CCOCC1 (centres undefined),-3.5%
10,Cc1ccc(-c2nnc(-n3nnc4ccccc43)c3ccccc23)cc1,8.4%
11,O=C(c1cccs1)N1CCN(C(=O)N2CCOCC2)CC1,-2%
12,Cc1nc(SCC(=O)Nc2cc(C)on2)c2c(C)c(C)sc2n1,14%
13,Cc1cc(C)nc(SCc2ccccc2C#N)n1,-24.8%
14,c1ccc2c(CSCc3nc4ccccc4[nH]3)cccc2c1,85.1% (active)
15,O=C(O)CCCC(=O)Nc1ccccc1-n1ccnc1,0.8%
16,CC(=O)Nc1ccc(S(=O)(=O)N2CCC(N(C)CCC(C)C)CC2)cc1,19.4%
17,O=C(Nc1ccc(N2CCN(C(=O)c3ccccc3)CC2)c(Cl)c1)c1cccnc1,31.6%
18,Cn1c(=O)c2c(nc(N3CCCCCC3)n2CC(=O)c2ccc(Br)cc2)n(C)c1=O,15.6%
19,Clc1cccc(-c2nc3nc4ccccc4nc3n2Cc2ccco2)c1,52.8% (active)
20,O=C(CSc1nnc(Cc2ccccc2)n1-c1ccccc1)N1CCOCC1,3.8%
21,COc1cc2[nH]c(=S)n(CCN3CCCCC3C)c(=O)c2cc1OC (centres undefined),23.6%
22,Nc1ncc(-c2cc3ccccc3oc2=O)s1,24%
23,CC(=O)c1c(C)n([O-])c2ccccc2[n+]1=O,-1.1%
24,COc1cc(-n2c(C)nc3cc(C(=O)NCc4ccco4)ccc32)cc(OC)c1OC,8.4%
25,COc1ccc(C2CC(c3ccc(Cl)cc3Cl)Nc3nc(N)nn32)cc1OC (centres undefined),9.8%

row,Compound,inhibition
1,CCN(CC)C(=O)CC1(c2ccccc2OC)CCOC(C(C)C)C1 (centres undefined),17%
2,O=C(NCc1ccco1)c1nc(-c2ccccc2)n(-c2ccccc2)n1,51.3% (active)
3,CC(=O)C1=C(O)C(=O)N(c2ccc(S(N)(=O)=O)cc2)C1c1ccccc1F (centres undefined),62.8% (active)
4,COc1ccc(N2CCN(C(c3cc4ccc(C)cc4[nH]c3=O)c3nnnn3C3CCCC3)CC2)cc1 (centres undefined),75.7% (active)
5,COc1ccc(S(=O)(=O)NC(CC(=O)NCc2ccccc2OC)c2ccco2)cc1 (centres undefined),-43.6%
6,COc1ccc(NC(=O)c2cccc(NC(=O)c3ccco3)c2)c(OC)c1,-50.5%
7,CCOCCCNS(=O)(=O)Cc1ccccc1,-1.6%
8,CC1CSc2nnc(CCc3ccccc3)n21 (centres undefined),-10.1%
9,Cc1ccc(-c2nc(CS(=O)CC(=O)NC3CCCC3)c(C)o2)cc1 (centres undefined),53% (active)
10,COC(=O)CN1C(=O)C(O)=C(C(C)=O)C1c1ccc([N+](=O)[O-])cc1 (centres undefined),3.5%
11,C1=C(CCNc2ncnc3c2cnn3-c2ccccc2)CCCC1,62% (active)
12,Cc1ccc(C)c(NC(=O)C2Cc3ccccc3CN2C(=O)OCc2ccccc2)c1 (centres undefined),65% (active)
13,Cc1ccc(C)c(NC(=O)C2CCCN2C(=O)OC(C)(C)C)c1 (centres undefined),-1.5%
14,Cc1ccc(-c2c3c(=O)n(C)c(=O)n(C)c3cn2-n2cnnc2)cc1,-7.5%
15,Cc1ccc(S(=O)(=O)NCc2cn3ccsc3n2)c(C)c1,21.3%
16,O=C(CSCc1ccccc1Cl)NNC(=O)c1ccccc1,-1.6%
17,Cc1cccc(OCCCC(=O)Nc2ccc(S(=O)(=O)N3CCCC3)cc2)c1,65.2% (active)
18,O=C(CN1C(=O)COc2ccccc21)Nc1ccc(F)cc1,39%
19,Cc1cc(C)c(NC(=O)CS(=O)CC(=O)Nc2cccnc2)c(C)c1 (centres undefined),22.7%
20,O=C(Cn1c(-c2ccccn2)nc2ccccc21)NCCN1CCOCC1,-10.5%
21,Cc1cccc(N2CC(C)Cn3c2nc2c3c(=O)n(CC(=O)OCc3ccccc3)c(=O)n2C)c1 (centres undefined),86.9% (active)
22,CC(C)c1ccc(/C=C/C(=O)NNC(=O)c2cccnc2)cc1,6.3%
23,CS(=O)(=O)N(CC(=O)Nc1ccc(Cl)c(Cl)c1)C1CCCCC1,59.4% (active)
24,O=C(NC(=O)c1ccccc1)NC(=O)c1ccccc1,12.8%
